C diff growth – C. difficile growth inhibitors, primary screen, HTS; Clostridium difficile clinical isolate growth, OD600, 24 h; stronger effect = lower value; growth activity, negative = inhibition, % at 16 µg/mL (by protocol); hit rate 0.25% among 86,000;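 active means mean growth activity at or below -80% and every replicate also at or below -80%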;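 further: 0% = DMSO wells and -100% = levofloxacin 16 µg/mL wells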
Pf Dd2 inh – P. falciparum Dd2 growth inhibitors, primary screen, SYBR Green fluorescence, single dose replicates; 72 h; stronger effect = lower value; activity change, % at 10 µM; hit rate 2.3% among 94,000; in the data active means activity change below about -80%
The depositor's hits bear a star; / = not tested or not shown; ! = not active in a repeat. Compounds with a hit are over-represented: about 2.4% of the library has one in this group of screens.

SMILES | C diff growth | Pf Dd2 inh
C[C@@H]1CCCCO[C@@H](CN(C)Cc2ccc(Cl)c(Cl)c2)[C@H](C)CN([C@H](C)CO)C(=O)c2cc(NC(=O)c3ccccc3)ccc2O1 | 9.8 | -80.7*
Cc1ccc(S(=O)(=O)Nc2ccc3c(c2)C(=O)N([C@H](C)CO)C[C@@H](C)[C@@H](CN(C)Cc2ccccc2)OCCCC[C@@H](C)O3)cc1 | 1.2 | -82.8*
Cc1ccccc1S(=O)(=O)N1[C@H](CO)[C@@H](c2ccc(C#CC3CC3)cc2)[C@@H]1C#N | 4.7 | -86.9*
O=C(NCC[C@H]1CC[C@H](NC(=O)C2CC2)[C@H](CO)O1)Nc1ccc(C(F)(F)F)cc1 | -7.3 | 8.2
C[C@H]1CN([C@@H](C)CO)C(=O)c2cccc(NC(=O)C3CC3)c2O[C@@H]1CN(C)Cc1ccc(C(=O)Nc2ccccc2N)cc1 | 0.2 | -53.6
CC(C)NC(=O)Nc1ccc2c(c1)C(=O)N([C@@H](C)CO)C[C@H](C)[C@@H](CN(C)C(=O)NC(C)C)O2 | -0.7 | 1.4
C[C@@H]1CCCCO[C@@H](CN(C)S(=O)(=O)c2ccc(F)cc2)[C@@H](C)CN([C@@H](C)CO)C(=O)c2cc(NC(=O)Nc3cccc4ccccc34)ccc2O1 | 3.6 | -83.8*
CCCC#Cc1ccc2c(c1)O[C@@H](CN(C)Cc1ccccc1)[C@H](C)CN([C@@H](C)CO)S2(=O)=O | 1.9 | 17.4
OC[C@@H]1[C@@H](c2ccc(C#Cc3cccnc3)cc2)[C@@H]2CN(Cc3ccccc3F)CCCCN12 | -2.6 | -63.0
C/C=C/c1ccc(C2[C@@H]3CN(Cc4ccc5c(c4)OCO5)C[C@H]2N3)cc1 (stereo not given in full) | 2.0 | -94.1*!
C[C@@H]1CN([C@H](C)CO)C(=O)c2cc(NC(=O)Nc3cccc4ccccc34)ccc2O[C@@H](C)CCCCO[C@H]1CN(C)C(=O)Nc1ccc(C(F)(F)F)cc1 | -9.2 | -59.0
COc1ccc2c3c([nH]c2c1)[C@H](CO)N(C(=O)C1CC1)CC31CCN(Cc2nccs2)CC1 | -3.9 | -51.0
Fc1ccc(-c2ccc(C3[C@@H]4CN(Cc5cccc(F)c5)C[C@H]3N4)cc2)cc1 (stereo not given in full) | -99.0* | -20.7
COc1ccc(S(=O)(=O)N(C)C[C@@H]2OCCCC[C@@H](C)Oc3ccc(NC(=O)c4ccccc4)cc3C(=O)N([C@@H](C)CO)C[C@@H]2C)cc1 | 31.6 | -79.4
Cc1noc(C)c1S(=O)(=O)Nc1ccc2c(c1)C(=O)N([C@@H](C)CO)C[C@@H](C)[C@H](CN(C)C(=O)Nc1ccc(F)cc1)OCCCC[C@H](C)O2 | 7.7 | -52.1
N#C[C@H]1[C@H](c2ccc(-c3cccc(F)c3)cc2)[C@H](CO)N1C(=O)c1cccnc1 | 5.2 | -91.0*
CCC(=O)N(C)C[C@@H]1Oc2cc(-c3cncnc3)ccc2S(=O)(=O)N([C@H](C)CO)C[C@H]1C | -2.8 | 24.3
CN(C)C(=O)c1ccc(-c2ccc(C3[C@@H]4CN(S(=O)(=O)c5ccc(F)cc5)C[C@H]3N4)cc2)cc1 (stereo not given in full) | -12.0 | -20.9
CO[C@@H]1CN(C)C(=O)c2cc(NC(=O)Nc3cccc(Cl)c3)ccc2OC[C@@H](C)NC[C@@H]1C | / | -84.8*
CC(=O)N[C@H]1CC[C@@H](CCNC(=O)Nc2ccc(C(F)(F)F)cc2)O[C@@H]1CO | -77.2 | 11.3
C[C@@H]1CN([C@H](C)CO)S(=O)(=O)c2ccc(C#Cc3cccnc3)cc2O[C@H]1CN(C)C | -1.3 | -25.0
NCC[C@H]1CC[C@@H](NS(=O)(=O)Cc2ccccc2)[C@H](CO)O1 | / | 24.2
CC(C)CC#Cc1ccc([C@@H]2[C@@H](CO)N3CCCCN(C(=O)Nc4ccccc4)C[C@@H]23)cc1 | 54.9 | 9.3
CCCC(=O)N1CC2(CN(C(=O)Nc3cccc(F)c3)C2)c2c(n(C)c3cc(OC)ccc23)[C@H]1CO | 7.8 | -82.4*
CC(C)C#Cc1ccc2c(c1)O[C@@H](CN(C)C(=O)C1CCCCC1)[C@H](C)CN([C@@H](C)CO)S2(=O)=O | 12.1 | -82.2*
SMILES | C diff growth | Pf Dd2 inh
C[C@H](CO)N1C[C@H](C)[C@H](CN(C)C(=O)Nc2cccc3ccccc23)OCCCC[C@H](C)Oc2ccc(NC(=O)c3ccccc3)cc2C1=O | -4.0 | -46.0
Fc1cccc(CN2[C@@H]3CNC[C@H]2C3c2ccc(-c3ccccc3)cc2)c1 (stereo not given in full) | 39.6 | -19.3
C/C=C/c1ccc([C@H]2[C@@H](CO)N(CC3CCCC3)C23CN(C(=O)CC)C3)cc1 | -4.7 | -26.9
COc1ccc(NC(=O)N(C)C[C@H]2OCCCC[C@H](C)Oc3ccc(NC(=O)Nc4cccc5ccccc45)cc3C(=O)N([C@@H](C)CO)C[C@H]2C)cc1 | 2.1 | -84.9*
CC(C)NC(=O)Nc1ccc2c(c1)CC(=O)N([C@@H](C)CO)C[C@@H](C)[C@H](CN(C)Cc1ccc(Cl)c(Cl)c1)O2 | 3.7 | -82.0*
C[C@H]1CN([C@@H](C)CO)C(=O)Cc2cc(NC(=O)Nc3cccc4ccccc34)ccc2O[C@@H]1CN(C)C(=O)Nc1ccc2c(c1)OCO2 | 10.9 | -14.2
C[C@H]1CCCCO[C@@H](CN(C)C(=O)Nc2cccc3ccccc23)[C@@H](C)CN([C@@H](C)CO)C(=O)c2cc(NS(=O)(=O)c3ccc(F)cc3)ccc2O1 | -5.8 | -77.8
C[C@H](CO)N1C[C@H](C)[C@H](CN(C)C(=O)c2ccc3c(c2)OCO3)Oc2ncc(C3=CCCC3)cc2C1=O | 3.6 | -1.7
CC(=O)N(C)C[C@@H]1Oc2ncc(C#C[C@H](C)O)cc2C(=O)N([C@@H](C)CO)C[C@H]1C | -1.1 | 11.2
Cc1ccc(S(=O)(=O)Nc2ccc3c(c2)C(=O)N([C@H](C)CO)C[C@@H](C)[C@@H](CN(C)S(=O)(=O)c2c(C)noc2C)O3)cc1 | -3.1 | -11.8
Cc1cccc(S(=O)(=O)N2C[C@@H]3N[C@H](C2)C3c2ccc(-c3cncnc3)cc2)c1 (stereo not given in full) | -3.2 | -28.0
C[C@H]1CN([C@@H](C)CO)C(=O)Cc2cc(NS(=O)(=O)c3ccccc3)ccc2O[C@H]1CN(C)S(=O)(=O)c1cn(C)cn1 | 7.1 | 8.0
C[C@@H]1CCCCO[C@H](CN(C)Cc2ccncc2)[C@H](C)CN([C@H](C)CO)C(=O)c2cc(NC(=O)CCCN(C)C)ccc2O1 | -1.2 | /
C[C@@H]1CCCCO[C@@H](CN(C)CC2CCCCC2)[C@H](C)CN([C@H](C)CO)C(=O)c2cc(NC(=O)Nc3cccc4ccccc34)ccc2O1 | 7.1 | -89.3*
C[C@H](CO)N1C[C@H](C)[C@@H](CN(C)Cc2ccc(C(=O)Nc3ccccc3N)cc2)Oc2ccc(NC(=O)Nc3ccc4c(c3)OCO4)cc2CC1=O | 13.0 | -83.4*
C[C@@H]1CCCCO[C@H](CN(C)Cc2ccc(C(=O)Nc3ccccc3N)cc2)[C@@H](C)CN([C@H](C)CO)C(=O)c2cc(NS(=O)(=O)c3cccs3)ccc2O1 | 8.2 | -87.2*
Fc1cccc(CN2C[C@@H]3N[C@H](C2)C3c2ccc(/C=C/c3ccccc3)cc2)c1 (stereo not given in full) | -99.8*! | -74.8
